Drawing on the supplement of paper PMC7156485, this text covers cell number and H1.0 immunofluorescence intensity for twelve compounds.

Common to all, as to conditions: concentration: 10 µM; 24 h
In assay [1] the test system is HCC1569. The assay is described as follows: cell number relative to DMSO (% of DMSO); higher = more cells (less growth inhibition / toxicity). The essentials:
(§1)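 For HCC1569 and TDF cells, compounds at 10 µM were applied for 24 h at 37 °C in triplicate in 384-well plates. Cells were fixed in 3.7% formaldehyde, stained for H1.0 and with DAPI, and imaged at ×10 over six fields per well. The endpoint, H1.0 nuclear intensity or cell number, is shown as percent of the plate control using the median of replicates. Positional effects were smoothed for HCC1569 only.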

Assay [2] concerns TDF. The description is as above. The essentials:
as §1

Assay [3] has as its system TDF. The assay is described as follows: H1.0 immunofluorescence intensity relative to DMSO (% of DMSO); higher = stronger H1.0 induction, active = 120 or more. In short, it runs like this: as §1
For assay [4], the system named is HCC1569. The assay is described as follows: H1.0 immunofluorescence intensity relative to DMSO (% of DMSO); higher = stronger H1.0 induction, active = 140 or more. In short, it runs like this:
as §1

Each structure is given as a SMILES string.
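For H1.0 immunofluorescence intensity relative to DMSO in this document: TDF is a line of transformed human dermal fibroblasts of mesenchymal origin.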
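For cell number relative to DMSO in this document: TDF denotes transformed human dermal fibroblasts of mesenchymal origin.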

`CC=C1CC(C)C(C)(O)C(=O)OCC2=CCN3CCC(OC1=O)C23` (configuration not stated) [Senecionine]: the cell number in assay [1] was found to be 98.6; in assay [2] it was 101. Further, the H1.0 immunofluorescence intensity in assay [3] is 108 (inactive); in assay [4], 91.8 (inactive).
With `CC(C)CC1C(=O)N2CCCC2C2(O)OC(NC(=O)C3C=C4c5cccc6[nH]c(Br)c(c56)CC4N(C)C3)(C(C)C)C(=O)N12.CS(=O)(=O)O` (single isomer, unassigned; (+)) [(+)-Bromocriptine methanesulfonate], the cell number in assay [1] came out at 91.1; in assay [2], 103. Besides, the H1.0 immunofluorescence intensity in assay [3] was 96.3 (inactive); in assay [4], 108 (inactive).
For `NC(=O)CN1CC(O)CC1=O` (configuration not stated) [Oxiracetam], the cell number in assay [1] stood at 101; in assay [2], 111. In addition, the H1.0 immunofluorescence intensity in assay [3] was 89.7 (inactive); in assay [4], 95.4 (inactive).
The matching figures for `O=C(O)C1CCN1` [L-azetidine-2-carboxylic acid]: 100, 103, 92.3 (inactive) and 92 (inactive).
Turning to `CC1=C(C)C(=O)C(CCC(C)(O)CCCC(C)CCCC(C)CCCC(C)C)=C(C)C1=O` (racemic), the cell number came out at 99 in assay [1] and 104 in assay [2]. In addition, the H1.0 immunofluorescence intensity in assay [3] was 98.7 (inactive); in assay [4], 101 (inactive).
On to `CN1C2CCC1CC(OC(=O)C(CO)c1ccccc1)C2.CN1C2CCC1CC(OC(=O)C(CO)c1ccccc1)C2.O.O=S(=O)(O)O` (configuration not stated) [Atropine sulfate], for which, in assay [1], the cell number amounted to 102. For the same compound, the H1.0 immunofluorescence intensity was 91.8 (inactive) in assay [3] and 85.2 (inactive) in assay [4].
On to `COc1ccc2c(c1O)-c1c(OC)c(OC)cc3c1C(C2)N(C)CC3.Cl` (single isomer, unassigned; (+)) [(+)-Isocorydine hydrochloride], for which the cell number stood at 103 in assay [1] and 107 in assay [2]. In addition, the H1.0 immunofluorescence intensity was 94.5 (inactive) in assay [3] and 91.4 (inactive) in assay [4].
In the same order, the values of `NC(Cc1cc(O)c(O)cc1O)C(=O)O` (racemic) [6-Hydroxy-DL-DOPA] are 98.2, 96.2, 97 (inactive) and 93.8 (inactive).
In the same order, the values of `CC1CCCC=CC2CC(O)CC2C(O)C=CC(=O)O1` (configuration not stated) [Brefeldin A] are 68.2, 52.6, 132 (active) and 208 (active).
The matching figures for `COc1ccc2c(c1)C(=Cc1cnc[nH]1)C(=O)N2`: 72.4, 49.2, 98.1 (inactive) and 107 (inactive).
As to `CC(N)Cc1c[nH]c2ccc(OCc3cccs3)cc12.Cl` (configuration not stated), the cell number in assay [1] came out at 102; in assay [2], 115. In addition, the results for the H1.0 immunofluorescence intensity in assay [3] and in assay [4] were 87.9 (inactive) and 92.8 (inactive), respectively.
In the case of `NC(=NN=Cc1ccc(-c2cccc([N+](=O)[O-])c2)o1)N[N+](=O)[O-]` [ERK Inhibitor III], the figures for the cell number in assay [1] and in assay [2] were 102 and 101, respectively. Besides, the H1.0 immunofluorescence intensity was 95.3 (inactive) in assay [3] and 102 (inactive) in assay [4].
